Results published in PubChem BioAssay.
Results filed as inconclusive are left out. Active and inactive are the calls of the source.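 The calls were made as follows, unless noted: active = Her2 level under about 52% in both replicate screens, with viability over 70% of control (limit read from the data); inconclusive = Her2 under the limit in one screen only, or viability under 70%; inactive = Her2 level above the set limit.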

Legend:
[1] = reducers of endogenous Her2 protein level, primary screen, SKBR3 breast tumor cells, AlphaScreen, ATP viability (AID 461); settings: 18-24 h, measured here: SKBR3 viability, ATP luminescence, at 10 µM;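 as to Her2 level: lower value means less Her2 protein in the cells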;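 as to viability: percent of carrier control wells set as 100% viability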
[2] = target: Receptor tyrosine-protein kinase erbB-2 (Homo sapiens) (UniProt P04626); test: as above; settings: 18-24 h, at 10 µM, stronger effect = lower value
[3] = SK-BR-3 cell growth inhibitors, pilot screen, 24 h, human (AID 572;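 active = viability at or below 10% of carrier control in both of two separate runs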;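 also: compound exposure lasted between 18 and 24 h rather than exactly 24 h; 100% = carrier-treated control wells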); settings: SK-BR-3 viability, CellTiter-Glo luminescence, at 10 µM, stronger effect = lower value
[4] = HUVEC growth inhibition – cell-based, human, primary screen (AID 575;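 active = viability at or below 30% in both replicate assays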;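 also: 100% = median of untreated cell wells with 0.1% DMSO on each plate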); settings: HUVEC proliferation, CellTiter-Glo luminescence, 72 h; at 10 µM; stronger effect = lower value
[5] = growth inhibitors of H69AR lung tumor, primary screen, human, duplicate replicates (AID 580;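 active = viability at or under a set limit in both replicates, limit being median viability minus 3 SD, cut at about 48% in these data, passing the limit was not always enough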;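 also: 100% = mean luminescence of untreated wells and 0% = no signal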); settings: H69AR lung tumor cells viability, ATP luminescence, 72 h; at 10 µM; stronger effect = lower value
[6] = reversal of MRP1-mediated doxorubicin resistance, pilot screen, H69AR cells, doxorubicin co-treatment (AID 601;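 active = viability loss from added drug above about 55%, and viability with drug at most 40%, in both replicates, limit read from the data, passing the limit was not always enough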); settings: CellTiter-Glo, 72 h, at 10 µM; for differential viability (reversal): stronger effect = higher value
[7] = 384-well plate pilot, post-Golgi transport modulator project, inhibition of yeast transport mutant growth (AID 636; in the data active = inhibition above about 31%); settings: absorbance 615 nm, about 18 h, stronger effect = higher value
[8] = growth suppression of yeast trafficking mutant, preliminary HTS, modulators of trafficking downstream of Golgi apparatus project, 1536-format plate, OD 615 nm (AID 637; in the data active = inhibition above about 30%); settings: yeast transport mutant growth, absorbance 615 nm, 18 h; stronger effect = higher value
[9] = OD615 S. cerevisiae growth inhibition, permissive medium, pilot counter-assay, permissive growth control for S. cerevisiae lifespan shortening project (AID 705;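 active = growth inhibition above 25% in both replicates, a cutoff set 3 SD above the mean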); settings: OD615, 24 h, at 10 µM, stronger effect = higher value
[10] = Restrictive medium S. cerevisiae growth inhibition, OD615, pilot screen of yeast lifespan reduction project, restrictive growth control (AID 706;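 active = growth inhibition above a set limit, 3 SD over mean compound inhibition, in both replicates, cut at about 43% in these data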;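 also: modified DeaD lifespan yeast strain shifted to restrictive glucose medium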); settings: OD615, 48 h, at 10 µM, stronger effect = higher value
[11] = viability gain of MRP-1-high H69AR cells under doxorubicin, pilot screen, MRP-1 activator project, CellTiter-Glo, duplicate (AID 807;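 active = viability increase at or above a cutoff of the median across tested compounds plus 3 SD, cut at about 8.5% in these data, passing the limit was not always enough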;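 also: compound pretreatment 18-22 h then 72 h combined with doxorubicin; 0% = doxorubicin alone and 100% = vehicle without doxorubicin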); settings: H69AR viability with doxorubicin, CellTiter-Glo luminescence; at 10 µM; stronger effect = higher value
[12] = growth suppression of beta-catenin knockout HCT116, pilot screen, human colon tumor cells (AID 823;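 active = cell viability at or below a set limit in both duplicate runs, the limit being the all-compound median minus 4 SD, cut at about 23% in these data, passing the limit was not always enough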;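 also: 0% = wells killed by 20 µM Hyamine and 100% = untreated DMSO cell wells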); settings: CellTiter-Glo, 60 h, at 10 µM, stronger effect = lower value
[13] = growth suppression of PTEN-deleted HCT116, pilot screen, cell-based, HCT116 clonal line, CellTiter-Glo (AID 824;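 active = viability at or below 27.92% in each of two runs, the all-compound median minus 4 SD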;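 also: 0% = 20 µM Hyamine control and 100% = vehicle cell control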); settings: 60 h, at 10 µM, stronger effect = lower value
[14] = inhibitors of the yeast RAM network, pilot screen, dse1pr::URA3 reporter, 5-FOA selection (AID 869;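 active = inhibition over a set limit, the all-compound mean plus 3 SD, in both replicate runs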;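 also: 0% = DMSO wells with no growth and 100% = 10 µM 1-NA-PP1 with full growth; RAM network block rescues cells from 5-FOA so hits raise OD615 growth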); settings: S. cerevisiae dse1pr::URA3 5-FOA growth, OD615, 2 d; at 10 µM; stronger effect = higher value; strain carries analog-sensitive mutant Cbk1 kinase
[15] = RAM signaling pathway blockade in yeast – S. cerevisiae, Pdr1DBD-CYC8 efflux-inhibited sensitized strain, primary screen (AID 1298;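 active = RAM network inhibition above 8.4% in each of two replicates, 3 SD over the compound average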;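 also: 0% = DMSO untreated cells without growth and 100% = 10 µM 1-NA-PP1 full growth; higher means more yeast growth rescued from 5-FOA killing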); settings: S. cerevisiae cbk1-as DSE1-URA3 strain, 5-FOA growth OD615, 2 d; at 50 µM; stronger effect = higher value
[16] = H69AR cells + 2 uM doxorubicin, measured here: viability with 2 uM doxorubicin, stronger effect = lower value
[17] = H69AR cells, compound alone cytotoxicity

Receptor tyrosine-protein kinase erbB-2 (Homo sapiens), sequence (P04626 whole entry, looked up): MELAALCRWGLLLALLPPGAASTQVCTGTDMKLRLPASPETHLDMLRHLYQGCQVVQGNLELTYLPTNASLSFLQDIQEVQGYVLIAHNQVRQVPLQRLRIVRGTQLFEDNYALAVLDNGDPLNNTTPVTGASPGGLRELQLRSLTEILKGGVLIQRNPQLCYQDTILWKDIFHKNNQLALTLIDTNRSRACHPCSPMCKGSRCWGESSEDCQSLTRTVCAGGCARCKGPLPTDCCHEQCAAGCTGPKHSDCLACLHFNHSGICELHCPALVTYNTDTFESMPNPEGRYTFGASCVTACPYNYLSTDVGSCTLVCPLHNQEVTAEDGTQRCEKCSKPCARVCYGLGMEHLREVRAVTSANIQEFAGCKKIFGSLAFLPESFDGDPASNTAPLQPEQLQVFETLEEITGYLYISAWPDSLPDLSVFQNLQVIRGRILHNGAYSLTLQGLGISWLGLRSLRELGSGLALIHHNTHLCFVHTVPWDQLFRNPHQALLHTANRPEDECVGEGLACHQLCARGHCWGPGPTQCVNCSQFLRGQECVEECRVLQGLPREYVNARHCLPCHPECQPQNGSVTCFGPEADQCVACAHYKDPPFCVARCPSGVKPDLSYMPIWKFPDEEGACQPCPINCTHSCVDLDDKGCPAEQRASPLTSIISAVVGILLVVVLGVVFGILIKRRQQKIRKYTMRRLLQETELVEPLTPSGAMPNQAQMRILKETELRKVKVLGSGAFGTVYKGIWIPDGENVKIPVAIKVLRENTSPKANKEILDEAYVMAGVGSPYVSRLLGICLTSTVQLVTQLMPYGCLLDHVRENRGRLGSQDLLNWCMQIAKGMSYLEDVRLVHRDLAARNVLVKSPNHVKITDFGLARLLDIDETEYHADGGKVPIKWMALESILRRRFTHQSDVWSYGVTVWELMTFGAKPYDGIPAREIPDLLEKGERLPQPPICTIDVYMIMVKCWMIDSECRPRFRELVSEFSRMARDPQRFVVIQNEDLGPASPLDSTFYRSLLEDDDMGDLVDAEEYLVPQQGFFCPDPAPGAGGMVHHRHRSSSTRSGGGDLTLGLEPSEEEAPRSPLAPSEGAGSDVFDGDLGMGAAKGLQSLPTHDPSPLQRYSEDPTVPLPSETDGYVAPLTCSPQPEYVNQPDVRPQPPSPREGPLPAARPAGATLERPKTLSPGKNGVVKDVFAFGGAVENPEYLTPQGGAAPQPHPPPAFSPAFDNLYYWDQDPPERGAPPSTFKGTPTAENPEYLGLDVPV

Q: For `COCCNC(=O)CN(C)S(=O)(=O)c1ccc(Br)cc1`, which viability [1] is on record?
A: 113%

Q: What about the Her2 level [2] of the same compound?
A: 98% (inactive)

Q: And the viability [3]?
A: 113% (inactive)

Q: And the viability [4]?
A: 97.5% (inactive)

Q: What about the viability [5] of the same compound?
A: 104% (inactive)

Q: What about the differential viability (reversal) ([6]; H69AR cells + 2 uM doxorubicin) of the same compound?
A: 5.54% (inactive)

Q: What about the viability [6, 16] of the same compound?
A: 98.2%

Q: And the viability [6, 17]?
A: 104%

Q: What about the inhibition [7] of the same compound?
A: -6.27% (inactive)

Q: And the inhibition [8]?
A: -3.23% (inactive)

Q: And the growth inhibition [9]?
A: -11.6% (inactive)

Q: And the growth inhibition [10]?
A: -5.76% (inactive)

Q: And the viability increase [11]?
A: -2.09% (inactive)

Q: And the viability [12]?
A: 98.7% (inactive)

Q: What about the viability [13] of the same compound?
A: 98.4% (inactive)

Q: And the inhibition [14]?
A: 0.87% (inactive)

Q: What about the RAM network inhibition [15] of the same compound?
A: 3.01% (inactive)

Q: What does the source list for `O=C(NCC1CCCO1)C1CCN(S(=O)(=O)c2cccc3cccnc23)CC1` (stereo not given)?
A: viability [1]: 102%; Her2 level [2]: 93.5% (inactive); viability [3]: 102% (inactive); viability [4]: 112% (inactive); viability [5]: 101% (inactive); differential viability (reversal) ([6]; H69AR cells + 2 uM doxorubicin): 7.45% (inactive); viability [6, 16]: 94%; viability [6, 17]: 101%; inhibition [7]: -2.53% (inactive); inhibition [8]: -2.13% (inactive); growth inhibition [9]: -2.44% (inactive); growth inhibition [10]: 12% (inactive); viability increase [11]: -1.56% (inactive); viability [12]: 94.2% (inactive); viability [13]: 93.7% (inactive); inhibition [14]: 1.76% (inactive); RAM network inhibition [15]: 2.72% (inactive)

Q: For `O=C(Nc1ccccc1)C1=C(O)CC(c2ccoc2)CC1=Nc1ccccc1` (stereo not given), which viability [1] is on record?
A: 93%

Q: What about the Her2 level [2] of the same compound?
A: 91% (inactive)

Q: And the viability [3]?
A: 93% (inactive)

Q: What about the viability [4] of the same compound?
A: 96.8% (inactive)

Q: And the viability [5]?
A: 73% (inactive)

Q: What about the differential viability (reversal) ([6]; H69AR cells + 2 uM doxorubicin) of the same compound?
A: -6.7% (inactive)

Q: What about the viability [6, 16] of the same compound?
A: 79.7%

Q: And the viability [6, 17]?
A: 73%

Q: What about the inhibition [7] of the same compound?
A: 71.4% (active)

Q: And the inhibition [8]?
A: 4.59% (inactive)

Q: What about the growth inhibition [9] of the same compound?
A: -11.2% (inactive)

Q: And the growth inhibition [10]?
A: -4.9% (inactive)

Q: What about the viability increase [11] of the same compound?
A: -4.69% (inactive)

Q: What about the viability [12] of the same compound?
A: 69.6% (inactive)

Q: What about the viability [13] of the same compound?
A: 70.3% (inactive)

Q: And the inhibition [14]?
A: 1.05% (inactive)

Q: What about the RAM network inhibition [15] of the same compound?
A: 2.05% (inactive)

Q: For `CN1CCN(C(=O)c2ccc(CS(=O)(=O)c3c(Cl)cccc3Cl)o2)CC1`, which viability [1] is on record?
A: 98.5%

Q: What about the Her2 level [2] of the same compound?
A: 88.5% (inactive)

Q: What about the viability [3] of the same compound?
A: 98.5% (inactive)

Q: What about the viability [4] of the same compound?
A: 97.4% (inactive)

Q: What about the viability [5] of the same compound?
A: 94.3% (inactive)

Q: And the differential viability (reversal) ([6]; H69AR cells + 2 uM doxorubicin)?
A: 8.46% (inactive)

Q: And the viability [6, 16]?
A: 85.8%

Q: What about the viability [6, 17] of the same compound?
A: 94.3%

Q: And the inhibition [7]?
A: -2% (inactive)

Q: And the inhibition [8]?
A: -2.46% (inactive)

Q: What about the growth inhibition [9] of the same compound?
A: -7.05% (inactive)

Q: What about the growth inhibition [10] of the same compound?
A: -12% (inactive)

Q: What about the viability increase [11] of the same compound?
A: 0.72% (inactive)

Q: What about the viability [12] of the same compound?
A: 103% (inactive)

Q: What about the viability [13] of the same compound?
A: 96% (inactive)

Q: And the inhibition [14]?
A: 1.41% (inactive)

Q: And the RAM network inhibition [15]?
A: 0.22% (inactive)

Q: Which results are given for `Cc1cccc(-n2ncc3c(NCCCn4ccnc4)ncnc32)c1`?
A: viability [1]: 91.5%; Her2 level [2]: 93.5% (inactive); viability [3]: 91.5% (inactive); viability [4]: 111% (inactive); viability [5]: 88.6% (inactive); differential viability (reversal) ([6]; H69AR cells + 2 uM doxorubicin): 3.66% (inactive); viability [6, 16]: 84.9%; viability [6, 17]: 88.6%; inhibition [7]: 2.13% (inactive); inhibition [8]: -3.67% (inactive); growth inhibition [9]: -2.31% (inactive); growth inhibition [10]: -0.87% (inactive); viability increase [11]: -0.65% (inactive); viability [12]: 92.9% (inactive); viability [13]: 99.5% (inactive); inhibition [14]: 1.1% (inactive); RAM network inhibition [15]: -0.32% (inactive)

Q: Which results are given for `Cc1cc(C)n(-c2cc(N3CCOCC3)ncn2)n1`?
A: viability [1]: 101%; Her2 level [2]: 90.5% (inactive); viability [3]: 101% (inactive); viability [4]: 93.2% (inactive); viability [5]: 91.7% (inactive); differential viability (reversal) ([6]; H69AR cells + 2 uM doxorubicin): 2.58% (inactive); viability [6, 16]: 89.1%; viability [6, 17]: 91.7%; inhibition [7]: -3.47% (inactive); inhibition [8]: 3.67% (inactive); growth inhibition [9]: -3.3% (inactive); growth inhibition [10]: 12.9% (inactive); viability increase [11]: -1.2% (inactive); viability [12]: 93% (inactive); viability [13]: 93.1% (inactive); inhibition [14]: 0.035% (inactive); RAM network inhibition [15]: 2.04% (inactive)

Q: What does the source list for `COc1ccc(N2CCN(CCCNS(=O)(=O)c3c(C)noc3/C=C/N(C)C)CC2)cc1`?
A: viability [1]: 99.5%; Her2 level [2]: 94.5% (inactive); viability [3]: 99.5% (inactive); viability [4]: 83.1% (inactive); viability [5]: 92.9% (inactive); differential viability (reversal) ([6]; H69AR cells + 2 uM doxorubicin): 0.17% (inactive); viability [6, 16]: 92.8%; viability [6, 17]: 92.9%; inhibition [7]: -7.33% (inactive); inhibition [8]: -4.43% (inactive); growth inhibition [9]: -4.88% (inactive); growth inhibition [10]: 12% (inactive); viability increase [11]: -2.75% (inactive); viability [12]: 81% (inactive); viability [13]: 83.7% (inactive); inhibition [14]: 1.67% (inactive); RAM network inhibition [15]: 7% (inactive)

Q: What does the source list for `COc1ccc(NC(=O)CN(c2cc(C)cc(C)c2)S(=O)(=O)c2c(C)noc2C)cc1OC`?
A: viability [1]: 89%; Her2 level [2]: 73% (inactive); viability [3]: 89% (inactive); viability [4]: 110% (inactive); viability [5]: 88.2% (inactive); differential viability (reversal) ([6]; H69AR cells + 2 uM doxorubicin): 14.6% (inactive); viability [6, 16]: 73.6%; viability [6, 17]: 88.2%; inhibition [7]: 0.26% (inactive); inhibition [8]: -1.67% (inactive); growth inhibition [9]: -9.49% (inactive); growth inhibition [10]: -4.85% (inactive); viability increase [11]: -2.49% (inactive); viability [12]: 89% (inactive); viability [13]: 92.5% (inactive); inhibition [14]: 3.25% (inactive); RAM network inhibition [15]: 5.58% (inactive)

Q: With `O=C(CCCn1c(=O)c2sccc2n(Cc2cc(=O)n3ccccc3n2)c1=O)NCc1ccco1` as the compound, how does the viability [1] read?
A: 82.5%

Q: And the Her2 level [2]?
A: 126% (inactive)

Q: What about the viability [3] of the same compound?
A: 82.5% (inactive)

Q: And the viability [4]?
A: 87.7% (inactive)

Q: And the viability [5]?
A: 77% (inactive)

Q: And the differential viability (reversal) ([6]; H69AR cells + 2 uM doxorubicin)?
A: -2.97% (inactive)

Q: And the viability [6, 16]?
A: 80%

Q: What about the viability [6, 17] of the same compound?
A: 77%

Q: And the inhibition [7]?
A: 3.59% (inactive)

Q: What about the inhibition [8] of the same compound?
A: -4.33% (inactive)

Q: What about the growth inhibition [9] of the same compound?
A: -9.24% (inactive)

Q: What about the growth inhibition [10] of the same compound?
A: -2.77% (inactive)

Q: And the viability increase [11]?
A: -1.87% (inactive)

Q: What about the viability [12] of the same compound?
A: 91.3% (inactive)

Q: And the viability [13]?
A: 99.3% (inactive)

Q: What about the inhibition [14] of the same compound?
A: -0.225% (inactive)

Q: And the RAM network inhibition [15]?
A: 0.21% (inactive)

Q: Which results are given for `CCN(CC)CCN1C(=O)c2oc3ccc(F)cc3c(=O)c2C1c1ccncc1` (stereo not given)?
A: viability [1]: 89.5%; Her2 level [2]: 96.5% (inactive); viability [3]: 89.5% (inactive); viability [4]: 95.6% (inactive); viability [5]: 87.5% (inactive); differential viability (reversal) ([6]; H69AR cells + 2 uM doxorubicin): 4.02% (inactive); viability [6, 16]: 83.5%; viability [6, 17]: 87.5%; inhibition [7]: -3.2% (inactive); inhibition [8]: -8.67% (inactive); growth inhibition [9]: -0.15% (inactive); growth inhibition [10]: -0.92% (inactive); viability increase [11]: 0.69% (inactive); viability [12]: 96.4% (inactive); viability [13]: 95.9% (inactive); inhibition [14]: 0.78% (inactive); RAM network inhibition [15]: 2.14% (inactive)
